Results taken from ChEMBL document CHEMBL4513216, “Probing the Open Global Health Chemical Diversity Library for Multistage-Active Starting Points for Next-Generation Antimalarials” (ACS Infect Dis, 2020).
Among all 69,000 compounds or so, about 8,600 (12%) showed an effect of 50% or more. Only a selection was taken, and strong results are over-represented in it overall.

Test system: Plasmodium berghei
Assay: Screen against P. berghei liver stage (PbLuc), transformed with Luciferase, at 10uM
Type: functional, HepG2
Details: tested at 10 uM

| SMILES | INHIBITION [%] |
| --- | --- |
| CNc1cc(C(=O)N2CCC3(CC2)Nc2ccccc2NC3=O)ccn1 | 57.6 |
| CC(C)Oc1ncccc1CNC(=O)N1CCC(n2cccc2)CC1 | -69 |
| CCS(=O)(=O)N(C)CCCNC(=O)c1cc(Cl)cc2cccnc12 | 37.9 |
| CCCC(C)CS(=O)(=O)NCc1cccnc1N(C)C (stereo not given) | -33.9 |
| c1cn2c(n1)CN(CC1CC1)CC(CN1CCOCC1)C2 (stereo not given) | 42.1 |
| OC(CNCCc1nnc2ccccn12)c1ccc2c(c1)OCO2 (stereo not given) | -20.5 |
| CS(=O)(=O)N(Cc1ccon1)c1cccc(Br)c1 | -11.9 |
| CCc1nccn1-c1cncc(C2CCCN2)n1 (stereo not given) | 51.7 |
| CC(=O)NC1CCCN(c2nc3ccccc3cc2CO)C1 (stereo not given) | 66.5 |
| O=C(Nc1nnc(N2CCCCC2)[nH]1)c1cccs1 | -20.6 |
| O=C(Cc1ccc2c(c1)CCCC2)NCCNc1cnccn1 | 31.9 |
| Nc1cccnc1N1CCCCCC1 | -12.1 |
| CN1CCN([C@@H]2CCN(Cc3cccc(-n4cccn4)c3)C[C@H]2O)CC1 | 22.9 |
| CC(C)c1n[nH]c(C2CN(C(=O)CCn3ccccc3=O)CCO2)n1 (stereo not given) | 5.97 |
| COCc1cc(N(C)Cc2cc(C(C)(C)C)n[nH]2)ncn1 | -30.5 |
| CNCCc1nc2cc(Cl)ccc2[nH]1 | 31.9 |
| CC(C)Cc1cc(CNC(=O)c2cccc3c2NCCC3)no1 | 44.3 |
| Cc1ccncc1C(=O)N1CCCC(C(=O)CCc2ccccc2)C1 (stereo not given) | -34.8 |
| Cc1nccc(N[C@H]2CN(C(=O)CN3CCOCC3)C[C@@H]2C(C)C)n1 | 43.6 |
| Cn1cccc1C(=O)N1C[C@@H]2CCCO[C@@H]2[C@H](N2CCOCC2)C1 | 30.5 |
| N#Cc1cccc(OCCN2CCC(C(=O)N3CCOCC3)CC2)c1 | 55.4 |
| Cc1cc(CN(C)CCN(C)c2ccccc2)no1 | 82.4 |
| CS(=O)(=O)NCc1cc(=O)n2c(n1)CN(CC1CC1)CCC2 | 37.6 |
| O=C1C(NS(=O)(=O)c2ccc(F)cc2)CCN1Cc1ccccc1 (stereo not given) | 23.5 |
| Cc1noc([C@H]2C[C@@H]3CCN(CC4CCOCC4)C[C@H]3O2)n1 | 27.7 |
| CCn1ccnc1CN1CCN(CC(O)c2ccco2)CC1 (stereo not given) | 10.55 |
| CCNC(=O)c1nnn(Cc2ccccc2)c1OC | -19 |

| SMILES | INHIBITION [%] |
| --- | --- |
| N#Cc1ccc(CN2CCCCC2Cn2cccn2)cc1 (stereo not given) | -32 |
| Cc1nc(C)n(CC2CN(c3nnc(C)c(C)c3C#N)CCO2)n1 (stereo not given) | -27.3 |
| CCN(Cc1ccccn1)Cc1cc(Cl)ccc1OC | 39.1 |
| CC(CN1CCCC1=O)NC(=O)c1cc(Cl)c2c(c1)OCO2 (stereo not given) | 38.5 |
| CCOC(=O)CSc1nnc([C@@H](N)CC(C)C)o1 | 12.3 |
| COCC(=O)N1CCOC(c2ccc(N(C)C)cn2)C1 (stereo not given) | 50.1 |
| COCC(=O)N1C[C@@H](C)[C@](O)(C(C)C)C1 | 46.4 |
| CCn1cc(NC(=O)CN2CCC(Oc3ccc(F)cc3)CC2)c(C)n1 | 58 |
| Cn1cccc1C(=O)N1C[C@@H]2CCN(c3cccnc3)C[C@@H]2C1 | 36.9 |
| CC(=O)N1N=C(c2ccco2)OC1C(=O)NCCc1ccc(F)cc1 (stereo not given) | -50.8 |
| O=C1CN(C(=O)C2CN(c3ccc(F)cc3)CCO2)CCN1 (stereo not given) | -19.925 |
| Cc1cnc(CN(C)C2CCN(Cc3nc4ccccc4o3)C2)o1 (stereo not given) | 13.3 |
| Cc1cc(N2CCN(C(=O)c3cc(Cl)c[nH]3)CC2)nc(C(C)C)n1 | 24.6 |
| Cc1ccc(CNCCN2CCOCC2)o1 | 5.34 |
| CC(C)Cc1nc(OCC(N)=O)c(C#N)c2c1CCC2 | 16.6 |
| Cc1nn(C)c2nc(N(CCN(C)C)CC3CCCO3)sc12 (stereo not given) | 35.3 |
| O=C(c1cnccn1)N1CCCC(C2=Nc3ccccc3S(=O)(=O)N2)C1 (stereo not given) | 16.705 |
| CCC[C@H]1CN(Cc2cc(C)no2)C[C@@H]1NC(=O)C1(COC)CCC1 | 59.3 |
| O=C(NCCc1ccc(F)cc1)NCC(O)c1cccc(F)c1 (stereo not given) | 18.2 |
| Cc1noc(C)c1CN(C)C(=O)c1n[nH]c(N)c1-c1ccccc1 | -3.96 |
| CCn1nnc2c1C(COC)CN(C(=O)COc1ccccc1)C2 (stereo not given) | -12.2 |
| COC(=O)CNC(=O)CCc1cc(Br)cs1 | 7.19 |
| COc1ccccc1OCc1cc(C(=O)N2CCN[C@H](C)C2)n[nH]1 | 51.8 |
| CC(C)Nc1ncnc2c1CCN(C(=O)NCc1cccnc1)CC2 | -1.15 |
| O=C(NCCCNc1ccc(C(F)(F)F)cn1)c1ccc(F)cc1Br | 82.6 |
| CC(Nc1ncnc2c1CCNC2)c1ccc(C(C)(C)C)cc1 (stereo not given) | 65 |
| COc1ccccc1C(=O)NC(C)CC(=O)O (stereo not given) | 51.3 |

| SMILES | INHIBITION [%] |
| --- | --- |
| COc1cc(N2CCC(c3nccn3Cc3ccccn3)CC2)ncn1 | 8.97 |
| CC1CN(C(=O)c2cscn2)c2ccccc2S1 (stereo not given) | 63.7 |
| O=C(CN1CCN(CC(O)C2CC2)CC1)NCc1ccc(F)cc1 (stereo not given) | 1.58 |
| CC(C)NC(=O)c1cc2c([nH]c1=O)CC(c1cccs1)CC2=O (stereo not given) | 62.3 |
| Cc1ccc(C(=O)NS(C)(=O)=O)cc1S(C)(=O)=O | 1.79 |
| NCCC(Cc1ccccc1)c1ccco1 (stereo not given) | 36.1 |
| CCc1ccc(C(=O)Nc2cc(N3CCNC3=O)ccc2Cl)o1 | 32.9 |
| COC(=O)c1ccc(C(=O)NCC2(O)CCOCC2)cc1 | 36.3 |
| COCC(=O)N1CCCC1c1nc(O)cc(C(C)C)n1 (stereo not given) | 0.301 |
| CSc1ccc(CN2CCCC3(CNC(=O)c4ccccc4O3)C2)cc1 (stereo not given) | 73.7 |
| Cc1nn(C)c(N(C)C)c1CNCC(O)c1ccccc1F (stereo not given) | 25.1 |
| Cc1ccc(N2CCO[C@H]3CN(Cc4ccoc4)C[C@H]32)nn1 | 41.6 |
| Cc1cc2nc(C(C)C)cc(NCCNc3ncccc3C)n2n1 | 64.2 |
| CCC1CN(C(=O)c2ccc(O)cn2)CCC(=O)N1Cc1ccccc1 (stereo not given) | 66.8 |
| CCC1=NC(SCC(=O)c2ccccc2)c2cc(CC)sc2N1 (stereo not given) | 79.7 |
| Cc1oc(C(C)C)cc1C(=O)N1C[C@@H]2CC[C@H]1CN(c1ncccn1)C2 | -28.7 |
| CS(=O)(=O)N1CCC(c2cncc(Cl)n2)CC1 | -1.16 |
| CC(=O)N1Cc2ccccc2OC2(CCN(C(=O)C3CCOC3)CC2)C1 (stereo not given) | 6.26 |
| Cc1ccc(S(=O)(=O)c2ncccc2CN2CCN(C)CC2)cc1 | 68.4 |
| O=C(c1ccc(O)cn1)N1CCOC(c2ccc(Cl)c(Cl)c2)C1 (stereo not given) | -19.2 |
| CN(C)c1ccc(C(=O)NCc2csc(Br)c2)cn1 | 1.75 |
| Nc1nc(CN2CCN(c3nccs3)CC2)cs1 | 22.3 |
| CC(C)NC(=O)C1CCc2nnc(C(C)(C)C)n21 (stereo not given) | -15.5 |
| CCc1n[nH]c(C2CN(C(=O)c3csnn3)CCO2)n1 (stereo not given) | 40.4 |
| CC(C)(C)C(=O)N1C[C@@H]2COC[C@]2(c2nnc(C3CC3)o2)C1 | -9.54 |
| COCCN1CCn2cc(CNC(=O)C3CCC3)nc2C1 | -10.3 |
| O=C(C1CCOCC1)N1CCO[C@H]2[C@@H](OCc3ccncc3)CC[C@@H]21 | 43.3 |

| SMILES | INHIBITION [%] |
| --- | --- |
| COCC(=O)N1CC(c2csc(NC(C)=O)n2)C1 | 2.71 |
| O=C(NCC(=O)N1CCCC1)c1nc(Cc2c(Cl)cccc2Cl)no1 | -32.8 |
| CC1(NC(=O)CNC(=O)C(C)(C)C)CCc2ccccc2C1 (stereo not given) | -2.43 |
| Cc1c(C2CCCN(C(=O)Cc3ccccn3)C2)n2c(nc1=O)CCC2 (stereo not given) | 34.1 |
| O=C(O)COc1ccc(CN2CCCC(CCc3ccccc3)C2)cc1 (stereo not given) | 28.5 |
| O=C(CCc1ccsc1)NCC1CCN(c2ccccc2)C1 (stereo not given) | 2.74 |
| CC(C)Nc1nc(N2CCCC2)nc2c1CN(c1ncc(F)cn1)CC2 | 65.8 |
| O=C(COCC(F)(F)F)N1CCCC(n2cccn2)C1 (stereo not given) | 39.5 |
| CC(NC(=O)N1CCC(CC(N)=O)CC1)c1csc2ccccc12 (stereo not given) | 27.7 |
| CC(C)n1ccnc1CNC(=O)c1cccc(CCC(C)(C)O)c1 | 54.5 |
| CN(C)c1ncc(NC(=O)N2CCC(CN3CCCC3)C2)cn1 (stereo not given) | -45 |
| Cc1cc(CNC2(c3ccccc3F)CC2)no1 | -4.73 |
| CN(C)c1ccc(C(=O)N2CCC(c3cc4cnccc4[nH]3)CC2)cc1 | 51.75 |
| Cc1cnn(CC2CCCCN2C(=O)c2ccc3[nH]cnc3c2)c1 (stereo not given) | 5.7 |
| O=C(c1ccncc1)N1CCc2ncnc(C3CCOC3)c2CC1 (stereo not given) | 49.7 |
| Cc1ccc(N2CCCN(C(=O)c3cn(C)c4ccccc34)CC2)nn1 | 87.2 |
| Cn1cc(C(C)(O)CNc2ccc(Cl)c(C#N)n2)cn1 (stereo not given) | -10.7 |
| Cc1cc(-c2ccc(=O)n(C3CCN(S(=O)(=O)N(C)C)CC3)n2)c(C)o1 | -25.3 |
| c1ccc(CN2Cc3nccn3CC(Cn3cccn3)C2)nc1 (stereo not given) | 56.6 |
| Cc1ccc(NC(=O)CCc2cnn(C)c2)cc1F | 22.3 |
| CCN1CCN(C2CCN(Cc3nc(C4CC4)no3)CC2)C1=O | 33.8 |
| Cc1ccc2c(c1)C1(CCN(C(=O)C3CC3)CC1)CC2N1CCOCC1 (stereo not given) | 10.7 |
| CCc1ccsc1C(=O)N1CCN(CC(C)(C)O)CC1 | -13.5 |
| CCN(CC1CCCO1)C(=O)NCCNC(=O)c1ccccc1F (stereo not given) | 34.5 |
